According to PubChem BioAssay:
“And” between values parts separate entries of the source, which are not always exact repeats. Equal entries are not always repeated. The source made the active and inactive calls.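 How the source made its calls, unless noted: active means normalized viability below 100% at a tested concentration; inactive means the rest.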

Assays:
[1] = Wnt pathway potentiators raising nuclear beta-catenin – imaging, WNT3A-conditioned medium, mouse C2C12, NPC library, primary screen (AID 1117326; in the data active means nuclear beta-catenin stimulation mostly above about 4.2%, no sharp cut-off; inactive means mostly below about 10%); conditions: stronger effect = higher value
[2] = stimulators of insulin release from INS-1E, primary screen, cell-based, 5 mM glucose, NPC library (AID 1117329;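 active means compound raises insulin release from rat beta cells at 5 mM glucose, no numeric limit stated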); conditions: rat INS-1E insulin secretion, at 10 µM, stronger effect = higher value
[3] = growth inhibition of GSK3B-pretreated HCT116 cells – cell-based, CellTiter-Glo, 0.2 to 20 µM (AID 1117336;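 active means compounds lowering colon cancer cell viability after pretreatment blocking the GSK3B kinase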); conditions: HCT116 viability after GSK3B inhibitor, at 20 µM, stronger effect = higher value
[4] = inhibition of endothelial tube formation, primary screen, imaging, VEGF stimulated, CD31 staining, tube area, NPC library (AID 1117340;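 active means compound that reduces growth-factor-driven endothelial tube area in a mixed cell culture, no cutoff stated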); conditions: VEGF-stimulated ADSC/ECFC co-culture, at 10 µM, stronger effect = higher value
[5] = GLP1 release stimulators, primary, NCI-H716, NPC library (AID 1117341;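 active means compound raises GLP1 secretion from the human gut endocrine cells, with no numeric limit stated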); conditions: NCI-H716 cells, at 10 µM, stronger effect = higher value
[6] = HCT116 colon cancer cell growth inhibition, primary screen, CellTiter-Glo luminescence, NPC library (AID 1117342;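 active means compounds that lower survival of HCT116 colon cancer cells in the luminescence readout, no numeric limit stated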); conditions: at 20 µM (top of the series)
[7] = reduced SW480 viability measured with CellTiter-Glo, NPC library, primary (AID 1117343;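 active means compounds that lower viability of the colon cancer cells in the luminescence readout, with no numeric limit stated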); conditions: CellTiter-Glo luminescence; at 20 µM (top of the series)
[8] = NPC library primary testing for decreased DLD-1 cell viability via CellTiter-Glo (AID 1117346;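 active means compounds that lower survival of DLD-1 colon cancer cells in the luminescence readout, no cutoff given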); conditions: DLD-1 viability, CellTiter-Glo luminescence; at 20 µM (top of the series)
[9] = target: 6-phosphogluconate dehydrogenase, decarboxylating (Homo sapiens) (UniProt P52209); assay: inhibition of human phosphogluconate dehydrogenase – biochemical, recombinant enzyme, NADPH absorbance, primary screen (AID 1159550;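 active means at least 20% inhibition of 6-phosphogluconate dehydrogenase activity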); conditions: recombinant 6PGD, NADPH absorbance 341 nm; at 10 µM; stronger effect = higher value
6-phosphogluconate dehydrogenase, decarboxylating (Homo sapiens), sequence (P52209 whole entry, looked up): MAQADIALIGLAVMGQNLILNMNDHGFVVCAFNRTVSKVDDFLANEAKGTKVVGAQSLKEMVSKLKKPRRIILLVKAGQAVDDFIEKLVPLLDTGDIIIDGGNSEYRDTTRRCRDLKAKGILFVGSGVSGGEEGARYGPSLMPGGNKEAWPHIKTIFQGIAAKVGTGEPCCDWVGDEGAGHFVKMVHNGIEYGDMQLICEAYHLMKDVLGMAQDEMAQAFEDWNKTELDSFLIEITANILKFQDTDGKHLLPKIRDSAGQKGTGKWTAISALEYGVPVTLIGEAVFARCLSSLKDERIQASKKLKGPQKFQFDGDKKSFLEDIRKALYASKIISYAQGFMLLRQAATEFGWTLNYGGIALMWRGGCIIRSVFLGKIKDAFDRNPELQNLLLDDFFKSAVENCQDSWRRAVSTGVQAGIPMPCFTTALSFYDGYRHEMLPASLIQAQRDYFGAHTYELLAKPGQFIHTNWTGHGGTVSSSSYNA

[10] = EMT-state selective cytotoxicity in co-culture – imaging, PC-3E GFP, TEM4-18 mCherry, primary screen (AID 1345086;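 active means compounds killing one labelled cell type while sparing the other, by normalised counts and ratio limits, not self-fluorescent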;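 on all read-outs here: cells exposed to compound for 72 h before imaging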;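 on red/green cell ratio (normalised): normalised mesenchymal count divided by normalised epithelial count so high means epithelial killing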); conditions: PC-3E GFP / TEM4-18 mCherry co-culture, imaging cell counts, at 1 µM; for red/green cell ratio (normalised): actives lie on both sides, counts scaled to control wells, 1 = unselective
[11] = MELAS cybrid and Rieske KO viability enhancers – cell-based, MELAS cybrids, Rieske KO mouse fibroblasts, CellTiter-Glo, primary screen (AID 1508586;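 active means mean z-score across replicates of 1.96 or higher in either the MELAS or the Rieske mutant cell line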;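 further: z relative to plate mean and SD of compound and empty wells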); conditions: low glucose
[12] = target: NAD(+) hydrolase SARM1 (Homo sapiens) (UniProt Q6SZW1); assay: blocking NAD cleavage by SARM1 SAM-TIR – cell lysate, NAD-Glo luminescence (AID 1508614;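 active means compound whose remaining NAD level is above about 45 nM, limit read from the data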); conditions: SAM-TIR HEK293T lysate NADase, at 1 µM, stronger effect = higher value
NAD(+) hydrolase SARM1 (Homo sapiens), sequence (Q6SZW1 whole entry, looked up, the tested form may be a part): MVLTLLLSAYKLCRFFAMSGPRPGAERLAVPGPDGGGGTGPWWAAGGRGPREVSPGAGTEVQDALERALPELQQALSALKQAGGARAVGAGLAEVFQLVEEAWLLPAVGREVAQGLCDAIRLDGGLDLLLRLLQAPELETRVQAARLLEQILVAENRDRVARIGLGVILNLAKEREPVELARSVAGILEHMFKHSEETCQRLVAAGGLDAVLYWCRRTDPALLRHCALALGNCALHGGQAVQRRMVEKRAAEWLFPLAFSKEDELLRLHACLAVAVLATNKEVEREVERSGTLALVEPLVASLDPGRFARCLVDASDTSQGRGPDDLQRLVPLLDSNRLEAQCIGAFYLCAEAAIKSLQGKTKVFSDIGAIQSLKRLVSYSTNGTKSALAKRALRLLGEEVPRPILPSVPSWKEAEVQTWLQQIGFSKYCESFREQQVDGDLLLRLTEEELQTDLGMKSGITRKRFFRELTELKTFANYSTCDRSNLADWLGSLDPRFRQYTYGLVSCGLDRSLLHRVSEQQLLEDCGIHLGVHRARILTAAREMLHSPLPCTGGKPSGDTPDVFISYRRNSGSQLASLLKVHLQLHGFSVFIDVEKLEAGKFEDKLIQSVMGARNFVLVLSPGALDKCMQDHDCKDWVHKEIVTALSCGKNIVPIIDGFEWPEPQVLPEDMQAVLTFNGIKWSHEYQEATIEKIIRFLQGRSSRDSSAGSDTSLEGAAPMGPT

[13] = target: Mitogen-activated protein kinase 7 (Homo sapiens) (UniProt Q13164); assay: Gal4-ERK5 driven luciferase induction – cell-based, HTS, primary screen (AID 1508626;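 active means luciferase signal above three times the same-plate solvent-only control wells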;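 further: luciferase driven by Gal4-ERK5 fusion binding five Gal4 sites before minimal TATA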); conditions: HeLa Gal4-ERK5 transactivation, 18 h, at 5 µM, stronger effect = higher value
Mitogen-activated protein kinase 7 (Homo sapiens), sequence (Q13164 whole entry, looked up, the tested form may be a part): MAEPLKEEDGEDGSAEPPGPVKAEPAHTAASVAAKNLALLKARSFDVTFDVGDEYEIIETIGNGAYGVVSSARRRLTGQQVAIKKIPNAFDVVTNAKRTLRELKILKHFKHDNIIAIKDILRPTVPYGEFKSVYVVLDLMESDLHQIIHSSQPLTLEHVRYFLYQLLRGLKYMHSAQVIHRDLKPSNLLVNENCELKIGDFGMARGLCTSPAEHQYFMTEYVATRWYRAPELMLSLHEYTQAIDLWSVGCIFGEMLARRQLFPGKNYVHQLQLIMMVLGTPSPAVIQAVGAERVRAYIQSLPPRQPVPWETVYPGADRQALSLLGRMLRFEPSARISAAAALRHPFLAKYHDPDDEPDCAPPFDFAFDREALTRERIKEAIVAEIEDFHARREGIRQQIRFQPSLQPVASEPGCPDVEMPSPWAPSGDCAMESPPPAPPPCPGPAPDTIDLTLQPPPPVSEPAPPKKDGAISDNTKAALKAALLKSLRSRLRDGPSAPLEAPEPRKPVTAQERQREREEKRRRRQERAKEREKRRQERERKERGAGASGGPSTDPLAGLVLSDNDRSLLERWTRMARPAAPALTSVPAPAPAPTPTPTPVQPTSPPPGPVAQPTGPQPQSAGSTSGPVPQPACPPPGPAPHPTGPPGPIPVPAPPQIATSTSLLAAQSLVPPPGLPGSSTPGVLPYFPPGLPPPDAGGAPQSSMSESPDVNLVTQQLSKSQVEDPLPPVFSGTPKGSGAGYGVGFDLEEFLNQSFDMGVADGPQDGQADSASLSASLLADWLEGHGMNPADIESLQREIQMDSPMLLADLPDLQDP

[14] = modulation of C. elegans fzo-1 (AID 1259413; call rule not given here;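 further: fzo-1 mutant C. elegans worms in liquid wells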); conditions: C. elegans fzo-1 modulator screen, mean read-out; stronger effect = higher value
F380Y = assay: BK channel mutant inhibitors and activators – cell-based, U2OS BacMam, thallium flux, beta subunits, selectivity assay, profiling panel (AID 1259406;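 active means thallium flux through the channel raised or lowered by more than 3 SD from vehicle-only wells, actives on both sides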;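 further: initial slope of Thallos dye fluorescence rise after thallium is added; log ratio against the mean of 0.3% DMSO vehicle wells on the same plate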); conditions: U2OS BacMam BK variants, at 30 µM
F380Y/beta1 = assay: as above; conditions: U2OS BacMam BK variants, at 30 µM
F380Y/beta2Delta = assay: as above; conditions: U2OS BacMam BK variants, at 30 µM
F380Y/beta4 = assay: as above; conditions: U2OS BacMam BK variants, at 30 µM
[15] = drug combination growth inhibition, ovarian cancer – cell-based, oncology-focused library, rucaparib conditional, profiling panel (AID 1508598); conditions: patient-derived ovarian cancer cells, CellTiter-Glo viability, 144 h, stronger effect = lower value
[16] = measured here: epithelial PC-3E GFP cell survival
[17] = measured here: mesenchymal TEM4-18 mCherry cell survival
[18] = MELAS cybrid survival, CellTiter-Glo 48 h, stronger effect = higher value
[19] = Rieske KO mouse fibroblast survival, CellTiter-Glo 72 h

CC[C@@]1(c2ccccc2)NC(=O)N(C)C1=O
inactive: nuclear beta-catenin stimulation ([1]; at 10 µM) 0.1% | insulin secretion stimulation [2] -0.2% | viability decrease [3] 2.35% | tube area decrease [4] 0.1% | GLP1 secretion stimulation [5] -0.6% | inhibition of viability [6] -10.2% | viability decrease (inhibition) [7] 11.6% | viability decrease (inhibition) [8] -9.4%
0.6%: nuclear beta-catenin stimulation ([1]; stimulation, at 2 µM)

C[C@H]1C[C@H]2[C@@H]3CCC4=CC(=O)C=C[C@]4(C)[C@@]3(Cl)[C@@H](O)C[C@]2(C)[C@@]1(O)C(=O)CO
0.5%: nuclear beta-catenin stimulation ([1]; stimulation, at 2 µM)
active: viability decrease (inhibition) [7] 70.7%
inactive: nuclear beta-catenin stimulation ([1]; at 10 µM) 0.9% | insulin secretion stimulation [2] 6.9% | viability decrease [3] -136% | tube area decrease [4] 14.4% | GLP1 secretion stimulation [5] -0.3% | inhibition of viability [6] 15.8% | viability decrease (inhibition) [8] 13.2%

CCN(CCO)CCCC(C)Nc1ccnc2cc(Cl)ccc12 (stereo unspecified)
1.45: normalised cell number [10, 16]
inactive: nuclear beta-catenin stimulation ([1]; at 10 µM) 3.8% | insulin secretion stimulation [2] 1.6% | viability decrease [3] 18.3% | tube area decrease [4] 22.5% | GLP1 secretion stimulation [5] 4.3% | inhibition of viability [6] 8.93% | viability decrease (inhibition) [7] -0.9% | viability decrease (inhibition) [8] -7.1% | inhibition [9] 13.2% | red/green cell ratio (normalised) [10] 0.76 | z-score [11, 18] -0.0994 | remaining NAD [12] 10 nM | luciferase signal [13] 96 AU
1.1: normalised cell number [10, 17]
0.0866: z-score [11, 19]
4.2%: nuclear beta-catenin stimulation ([1]; stimulation, at 2 µM)

Cc1coc2ccccc2c1=O
inactive: nuclear beta-catenin stimulation ([1]; at 10 µM) 1.5% | insulin secretion stimulation [2] -2.4% | viability decrease [3] 2.8% | tube area decrease [4] 13.7% | GLP1 secretion stimulation [5] 3.1% | inhibition of viability [6] -12.2% | viability decrease (inhibition) [7] 24.7% | viability decrease (inhibition) [8] -7.5% | inhibition [9] 1.24%
2.3%: nuclear beta-catenin stimulation ([1]; stimulation, at 2 µM)

c1ccc2[nH]ccc2c1
inactive: nuclear beta-catenin stimulation ([1]; at 10 µM) 0.4% | insulin secretion stimulation [2] -2.8% | viability decrease [3] -4.45% | tube area decrease [4] 10.7% | GLP1 secretion stimulation [5] 1.9% | inhibition of viability [6] -34.9% | viability decrease (inhibition) [7] 23.7% | viability decrease (inhibition) [8] 6.25%
3%: nuclear beta-catenin stimulation ([1]; stimulation, at 2 µM)

O=C1Cc2cc(Cl)ccc2N1
inactive: nuclear beta-catenin stimulation ([1]; at 10 µM) -0.3% | insulin secretion stimulation [2] 1% | viability decrease [3] 4.9% | tube area decrease [4] 2.8% | GLP1 secretion stimulation [5] 3.9% | inhibition of viability [6] 8.4% | viability decrease (inhibition) [7] -9.4% | viability decrease (inhibition) [8] 2.7%
-1.5%: nuclear beta-catenin stimulation ([1]; stimulation, at 2 µM)

CCN(Cc1ccncc1)C(=O)C(CO)c1ccccc1 (stereo unspecified)
0.0479 and 0.424 and 0.901: z-score [11, 19]
inactive: nuclear beta-catenin stimulation ([1]; at 10 µM) 0.5% | insulin secretion stimulation [2] 1.6% | viability decrease [3] 11.6% | tube area decrease [4] 7.1% | GLP1 secretion stimulation [5] 0.1% | inhibition of viability [6] 14.3% | viability decrease (inhibition) [7] 12% | viability decrease (inhibition) [8] 3.8% | inhibition [9] -16.3% | mean signal [14] 244 | red/green cell ratio (normalised) [10] 1.08 | z-score [11, 18] 0.0477 and 0.409 and -0.211 | remaining NAD [12] 10 nM | luciferase signal [13] 108 AU | log fold change Tl+ flux (F380Y) 0.0305 | log fold change Tl+ flux (F380Y/beta1) -0.00694 | log fold change Tl+ flux (F380Y/beta2Delta) -0.0245 | log fold change Tl+ flux (F380Y/beta4) -0.0208
1.16: normalised cell number [10, 17]
1.08: normalised cell number [10, 16]
-1.9%: nuclear beta-catenin stimulation ([1]; stimulation, at 2 µM)

CC(=O)CC(c1ccccc1)c1c(O)c2ccccc2oc1=O (stereo unspecified)
1.05: normalised cell number [10, 16]
1.02: normalised cell number [10, 17]
inactive: nuclear beta-catenin stimulation ([1]; at 10 µM) 3.2% | insulin secretion stimulation [2] 0.2% | viability decrease [3] -5.05% | tube area decrease [4] -0.7% | GLP1 secretion stimulation [5] 3.5% | inhibition of viability [6] -17.8% | viability decrease (inhibition) [7] 32.5% | viability decrease (inhibition) [8] 7% | inhibition [9] 6.78% | mean signal [14] 249 | red/green cell ratio (normalised) [10] 0.98 | z-score [11, 18] -0.697 | remaining NAD [12] 10 nM | luciferase signal [13] 136 AU | log fold change Tl+ flux (F380Y) -0.00266 | log fold change Tl+ flux (F380Y/beta1) -0.0341 | log fold change Tl+ flux (F380Y/beta2Delta) 0.0322 | log fold change Tl+ flux (F380Y/beta4) 0.0212
-0.222: z-score [11, 19]
0.2%: nuclear beta-catenin stimulation ([1]; stimulation, at 2 µM)

CC1=C(/C=C/C(C)=C/C=C/C(C)=C/C(=O)O)C(C)(C)CCC1
inactive: nuclear beta-catenin stimulation ([1]; at 10 µM) 8.6% | insulin secretion stimulation [2] 1.8% | tube area decrease [4] -33.9% | GLP1 secretion stimulation [5] 14.4% | inhibition [9] -0.523% | mean signal [14] 223 | red/green cell ratio (normalised) [10] 0.69 | z-score [11, 18] -0.0661 and 0.992 | viability ([15]; at 0.000305 µM, OCI-C5x cells, with rucaparib 10 µM, 100% = cells with rucaparib alone) 106% | viability ([15]; at 0.000305 µM, OCI-C5x cells, without rucaparib) 135% | viability ([15]; at 0.000305 µM, OCI-P5x cells, with rucaparib 20 µM, 100% = cells with rucaparib alone) 102% | viability ([15]; at 0.000305 µM, OCI-P5x cells, without rucaparib) 120% | viability ([15]; at 0.00122 µM, OCI-C5x cells, with rucaparib 10 µM, 100% = cells with rucaparib alone) 106% | viability ([15]; at 0.00122 µM, OCI-C5x cells, without rucaparib) 121% | viability ([15]; at 0.00122 µM, OCI-P5x cells, with rucaparib 20 µM, 100% = cells with rucaparib alone) 105% | viability ([15]; at 0.00122 µM, OCI-P5x cells, without rucaparib) 119% | viability ([15]; at 0.00488 µM, OCI-C5x cells, with rucaparib 10 µM, 100% = cells with rucaparib alone) 124% | viability ([15]; at 0.00488 µM, OCI-C5x cells, without rucaparib) 115% | viability ([15]; at 0.00488 µM, OCI-P5x cells, with rucaparib 20 µM, 100% = cells with rucaparib alone) 108% | viability ([15]; at 0.00488 µM, OCI-P5x cells, without rucaparib) 120% | viability ([15]; at 0.0195 µM, OCI-C5x cells, with rucaparib 10 µM, 100% = cells with rucaparib alone) 106% | viability ([15]; at 0.0195 µM, OCI-C5x cells, without rucaparib) 111% | viability ([15]; at 0.0195 µM, OCI-P5x cells, with rucaparib 20 µM, 100% = cells with rucaparib alone) 104% | viability ([15]; at 0.0195 µM, OCI-P5x cells, without rucaparib) 115% | viability ([15]; at 0.0781 µM, OCI-C5x cells, with rucaparib 10 µM, 100% = cells with rucaparib alone) 103% | viability ([15]; at 0.0781 µM, OCI-C5x cells, without rucaparib) 122% | viability ([15]; at 0.0781 µM, OCI-P5x cells, with rucaparib 20 µM, 100% = cells with rucaparib alone) 101% | viability ([15]; at 0.0781 µM, OCI-P5x cells, without rucaparib) 115% | viability ([15]; at 0.313 µM, OCI-C5x cells, with rucaparib 10 µM, 100% = cells with rucaparib alone) 103% | viability ([15]; at 0.313 µM, OCI-C5x cells, without rucaparib) 114% | viability ([15]; at 0.313 µM, OCI-P5x cells, without rucaparib) 109% | viability ([15]; at 1.25 µM, OCI-C5x cells, with rucaparib 10 µM, 100% = cells with rucaparib alone) 101% | viability ([15]; at 1.25 µM, OCI-C5x cells, without rucaparib) 115% | viability ([15]; at 1.25 µM, OCI-P5x cells, without rucaparib) 105% | viability ([15]; at 5 µM, OCI-C5x cells, with rucaparib 10 µM, 100% = cells with rucaparib alone) 101% | viability ([15]; at 5 µM, OCI-C5x cells, without rucaparib) 104% | remaining NAD [12] 10 nM | luciferase signal [13] 20 AU | log fold change Tl+ flux (F380Y) 0.0395 | log fold change Tl+ flux (F380Y/beta1) 0.0141 | log fold change Tl+ flux (F380Y/beta2Delta) -0.0201 | log fold change Tl+ flux (F380Y/beta4) 0.0201
1.34: normalised cell number [10, 16]
0.93: normalised cell number [10, 17]
0.0426 and 0.864: z-score [11, 19]
active: viability decrease [3] 102% | inhibition of viability [6] 102% | viability decrease (inhibition) [7] 142% | viability decrease (inhibition) [8] 104% | viability ([15]; at 0.313 µM, OCI-P5x cells, with rucaparib 20 µM, 100% = cells with rucaparib alone) 98.8% | viability ([15]; at 1.25 µM, OCI-P5x cells, with rucaparib 20 µM, 100% = cells with rucaparib alone) 92.2% | viability ([15]; at 5 µM, OCI-P5x cells, with rucaparib 20 µM, 100% = cells with rucaparib alone) 93.6% | viability ([15]; at 5 µM, OCI-P5x cells, without rucaparib) 99.6%
8.1%: nuclear beta-catenin stimulation ([1]; stimulation, at 2 µM)
